# Assay results: publication PMC7862700, “An all-to-all approach to the identification of sequence-specific readers for epigenetic DNA modifications on cytosine”
# Key:
# Assay in all cases: DAPPL (digital affinity profiling via proximity ligation, sequencing); 10 mM Tris-HCl pH 7.5, 50 mM NaCl, 1 mM DTT, 4% glycerol, room temperature, 30 min; GST-TFs on glutathione beads, 16-mer random dsDNA library, 0.1% formaldehyde crosslink after washing; high values mean tight binding
# Settings in all cases: protein: recombinant; tags: N-terminal GST; dsDNA, one strand shown
# FLI1 = biological target: T1, FLI1 (Homo sapiens, UniProt Q01543 1-452)
# T1 sequence: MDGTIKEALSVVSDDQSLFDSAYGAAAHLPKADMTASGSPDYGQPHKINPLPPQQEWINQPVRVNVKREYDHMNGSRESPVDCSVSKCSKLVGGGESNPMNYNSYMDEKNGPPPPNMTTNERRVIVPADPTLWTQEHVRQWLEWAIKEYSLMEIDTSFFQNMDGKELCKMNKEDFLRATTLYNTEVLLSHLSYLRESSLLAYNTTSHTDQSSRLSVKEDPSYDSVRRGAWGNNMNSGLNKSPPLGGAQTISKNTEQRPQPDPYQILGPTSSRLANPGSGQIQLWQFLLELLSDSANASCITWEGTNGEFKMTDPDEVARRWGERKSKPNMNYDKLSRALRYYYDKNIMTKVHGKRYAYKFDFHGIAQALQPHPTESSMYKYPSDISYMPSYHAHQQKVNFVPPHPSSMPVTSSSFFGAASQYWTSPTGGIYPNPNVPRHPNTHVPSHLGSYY
# Procedure, shortened: (§1)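 Human transcription factors were made in yeast as GST fusions, captured on glutathione beads and barcoded with DNA. With a tag-only sample included, the pool was incubated with 200 nmole of a random double-stranded 16-mer DNA library in Tris/NaCl/DTT/glycerol buffer at room temperature for 30 min, then crosslinked with 0.1% formaldehyde after washing, ligated by proximity, amplified and sequenced. For binding signal, each hexamer's read frequency for a factor is divided by its frequency for the tag-only sample.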
# ELK1 = biological target: T2, ELK1 (Homo sapiens, UniProt P19419 1-428)
# T2 sequence: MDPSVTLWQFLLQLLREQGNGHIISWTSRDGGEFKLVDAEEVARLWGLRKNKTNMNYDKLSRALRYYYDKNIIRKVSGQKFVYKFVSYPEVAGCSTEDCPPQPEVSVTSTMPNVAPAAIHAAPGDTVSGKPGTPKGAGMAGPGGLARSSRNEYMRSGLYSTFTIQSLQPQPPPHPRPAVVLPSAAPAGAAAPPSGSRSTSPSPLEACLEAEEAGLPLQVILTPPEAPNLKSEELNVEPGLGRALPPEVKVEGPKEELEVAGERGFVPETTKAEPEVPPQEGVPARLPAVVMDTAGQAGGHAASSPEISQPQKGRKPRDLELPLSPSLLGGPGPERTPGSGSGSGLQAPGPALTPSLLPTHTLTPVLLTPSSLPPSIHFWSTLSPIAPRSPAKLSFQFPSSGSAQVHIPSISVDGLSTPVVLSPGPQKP
# Procedure, shortened: as §1
# GABPA = biological target: T3, GABPA (Homo sapiens, UniProt Q06546 1-454)
# T3 sequence: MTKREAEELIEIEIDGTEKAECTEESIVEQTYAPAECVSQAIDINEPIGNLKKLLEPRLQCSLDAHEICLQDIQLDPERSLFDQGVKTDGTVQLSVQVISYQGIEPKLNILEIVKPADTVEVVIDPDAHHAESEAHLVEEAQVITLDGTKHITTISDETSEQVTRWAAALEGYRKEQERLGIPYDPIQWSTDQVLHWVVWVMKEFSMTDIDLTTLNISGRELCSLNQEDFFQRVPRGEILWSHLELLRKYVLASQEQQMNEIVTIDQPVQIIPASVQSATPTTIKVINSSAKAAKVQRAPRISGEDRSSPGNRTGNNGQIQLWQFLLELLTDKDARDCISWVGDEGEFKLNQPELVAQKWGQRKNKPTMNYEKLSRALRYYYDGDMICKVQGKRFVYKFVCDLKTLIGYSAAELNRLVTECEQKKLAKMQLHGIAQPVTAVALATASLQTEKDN
# Procedure, shortened: as §1
# ERG = biological target: T4, ERG (Homo sapiens, UniProt P11308 1-479)
# T4 sequence: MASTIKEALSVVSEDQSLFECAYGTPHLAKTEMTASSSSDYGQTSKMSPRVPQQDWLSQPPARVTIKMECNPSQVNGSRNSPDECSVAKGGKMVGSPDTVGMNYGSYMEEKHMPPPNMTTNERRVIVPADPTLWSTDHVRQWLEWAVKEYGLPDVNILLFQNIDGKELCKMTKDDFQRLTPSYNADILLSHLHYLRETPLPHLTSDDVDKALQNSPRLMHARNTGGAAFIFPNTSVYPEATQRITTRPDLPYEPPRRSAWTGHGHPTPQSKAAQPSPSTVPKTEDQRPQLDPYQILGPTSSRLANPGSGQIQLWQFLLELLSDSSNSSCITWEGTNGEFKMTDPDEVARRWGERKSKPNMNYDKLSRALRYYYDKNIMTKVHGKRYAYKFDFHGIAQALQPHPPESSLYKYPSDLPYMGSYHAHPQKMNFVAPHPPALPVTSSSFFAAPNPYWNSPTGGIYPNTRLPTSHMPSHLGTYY
# Procedure, shortened: as §1
# ELF1 = ELF1 (Homo sapiens, UniProt P32519 1-619)
# Chain of ELF1 (P32519 whole entry): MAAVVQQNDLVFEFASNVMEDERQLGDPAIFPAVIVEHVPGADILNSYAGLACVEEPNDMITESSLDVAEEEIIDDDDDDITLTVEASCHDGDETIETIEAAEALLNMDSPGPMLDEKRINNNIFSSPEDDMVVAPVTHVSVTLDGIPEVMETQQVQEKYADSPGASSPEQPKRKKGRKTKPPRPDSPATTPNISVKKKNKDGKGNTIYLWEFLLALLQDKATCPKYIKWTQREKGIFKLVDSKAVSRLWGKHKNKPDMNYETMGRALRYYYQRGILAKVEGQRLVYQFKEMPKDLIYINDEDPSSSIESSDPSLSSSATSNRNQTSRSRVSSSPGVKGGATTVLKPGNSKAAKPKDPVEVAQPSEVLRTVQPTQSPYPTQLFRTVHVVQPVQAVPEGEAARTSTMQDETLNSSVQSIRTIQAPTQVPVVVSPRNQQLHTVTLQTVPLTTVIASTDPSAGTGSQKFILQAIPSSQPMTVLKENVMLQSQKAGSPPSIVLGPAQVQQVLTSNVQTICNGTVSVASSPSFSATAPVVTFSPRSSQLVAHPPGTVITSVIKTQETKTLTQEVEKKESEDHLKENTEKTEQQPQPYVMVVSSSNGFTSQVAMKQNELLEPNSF
# Procedure, shortened: as §1
# EHF = biological target: T5, EHF (Homo sapiens, UniProt Q9NZC4 1-300)
# T5 sequence: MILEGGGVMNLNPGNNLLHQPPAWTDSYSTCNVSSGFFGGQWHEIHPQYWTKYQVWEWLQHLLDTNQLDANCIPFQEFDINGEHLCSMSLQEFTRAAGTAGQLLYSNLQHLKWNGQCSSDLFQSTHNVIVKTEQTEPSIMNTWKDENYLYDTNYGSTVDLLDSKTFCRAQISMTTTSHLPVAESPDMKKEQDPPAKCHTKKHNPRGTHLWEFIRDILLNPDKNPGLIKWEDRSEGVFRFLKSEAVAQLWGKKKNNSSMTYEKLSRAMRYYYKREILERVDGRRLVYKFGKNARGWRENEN
# Procedure, shortened: as §1
# SPI1 = SPI1 (Homo sapiens, UniProt P17947 1-270)
# Procedure, shortened: as §1
# SPIB = SPIB (Homo sapiens, UniProt Q01892 1-262)
# Chain of SPIB (Q01892 whole entry): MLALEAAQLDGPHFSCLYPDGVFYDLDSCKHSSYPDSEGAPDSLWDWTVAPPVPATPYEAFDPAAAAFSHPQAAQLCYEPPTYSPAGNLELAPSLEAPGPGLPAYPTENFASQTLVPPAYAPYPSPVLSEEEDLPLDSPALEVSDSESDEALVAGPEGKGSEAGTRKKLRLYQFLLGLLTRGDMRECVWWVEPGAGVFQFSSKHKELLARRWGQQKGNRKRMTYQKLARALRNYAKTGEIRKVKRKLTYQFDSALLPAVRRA
# Procedure, shortened: as §1
# ELK3 = biological target: T6, ELK3 (Homo sapiens, UniProt P41970 1-407)
# T6 sequence: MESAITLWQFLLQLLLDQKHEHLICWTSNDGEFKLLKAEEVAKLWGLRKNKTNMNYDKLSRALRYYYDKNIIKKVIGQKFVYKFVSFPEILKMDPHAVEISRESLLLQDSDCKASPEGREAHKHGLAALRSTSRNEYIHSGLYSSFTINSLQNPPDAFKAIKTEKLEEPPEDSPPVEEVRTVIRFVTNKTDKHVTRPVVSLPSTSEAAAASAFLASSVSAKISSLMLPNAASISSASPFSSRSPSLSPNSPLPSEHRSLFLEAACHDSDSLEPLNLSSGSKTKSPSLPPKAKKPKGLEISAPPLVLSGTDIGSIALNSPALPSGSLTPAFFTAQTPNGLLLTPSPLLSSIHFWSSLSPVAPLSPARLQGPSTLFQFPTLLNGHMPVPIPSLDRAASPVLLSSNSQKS
# Procedure, shortened: as §1
sequence,measurement,setting,value
CATTTT,binding signal,FLI1,"1.24 fold enrichment (6-mer frequency, TF over GST control)"
same,binding signal,ELK1,"1.04 fold enrichment (6-mer frequency, TF over GST control)"
same,binding signal,GABPA,"1.23 fold enrichment (6-mer frequency, TF over GST control)"
same,binding signal,ERG,"1.14 fold enrichment (6-mer frequency, TF over GST control)"
same,binding signal,ELF1,"1.18 fold enrichment (6-mer frequency, TF over GST control)"
same,binding signal,EHF,"1.16 fold enrichment (6-mer frequency, TF over GST control)"
same,binding signal,SPI1,"1.39 fold enrichment (6-mer frequency, TF over GST control)"
same,binding signal,SPIB,"1.23 fold enrichment (6-mer frequency, TF over GST control)"
same,binding signal,ELK3,"1.15 fold enrichment (6-mer frequency, TF over GST control)"
